# Experimental data reported in the supplement of paper PMC10849652.
# Targets with a hit are over-represented here; the source holds about 7,900 in all. About 0.6% of all pairs of compound and target were hits. Unmarked numbers belong to inactive results.
# How the values were obtained:
# Assay in all cases: log2 fold change, soluble protein after heating vs DMSO (PISA); higher = thermal stabilisation; K562 cells, 10 uM, 30 min; active = over 0.2 and 3.5 SD of the protein, either way, in both replicates (recomputed)
# [1] = compound: C#Cc1cccc(Nc2ncnc3cc(OCCOC)c(OCCOC)cc23)c1 [erlotinib]
# Outline: (§1)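 Soluble protein was defined as the supernatant after 21,000xg for 90 min. It came from K562 cells at 2×10^6 cells/mL given 10 μM compound for 30 min, heated in aliquots for 3 min across 48°C-58°C, pooled, and extracted in PBS with 0.5% NP-40 at 4°C, and was quantified by TMTpro 16plex LC-MS/MS with equalised channel sums. Thermal stability against control samples, from duplicates, is reported as log2 fold change.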
# [2] = compound: C/C(=N\NC(=O)C1=CC(=CC=C1)S(=O)(=O)N2CCOCC2)/C3=C(C=CC(=C3)Cl)O
# Outline: as §1
# [3] = compound: C1=CC(=C(C=C1Cl)C2=NC3=NC=CN=C3C(=N2)NC4=CC=NC=C4)F
# Outline: as §1
# [4] = compound: C1=CC(=CC=C1C2=NC3=C(N2)C=C(C=C3)C(=O)N)OC4=CC=C(C=C4)Cl
# Outline: as §1
# [5] = compound: C1=CC2=C(C=CC(=C2)/C=C\3/C(=O)NC(=NCC4=CC=CS4)S3)N=C1
# Outline: as §1
# [6] = compound: C1=CC2=NC=CN=C2C=C1/C=C/3\C(=O)NC(=O)S3
# Outline: as §1
# [7] = compound: C1=CC=C(C=C1)C2=NC(=C(N2)C3=CC=NC=C3)C4=CC(=C(C=C4)Cl)O
# Outline: as §1
# [8] = compound: C1=CC=C2C(=C1)C3=NNC4=CC=CC(=C43)C2=O
# Outline: as §1
# [9] = compound: C1CCN(C1)C(=O)NC2=CC=CC(=C2)NC3=NC=C(C(=N3)NCCC4=CN=CN4)Br
# Outline: as §1
# [10] = compound: C1CN(CCC1(CC2=CC=C(C=C2)Cl)N)C3=NC=NC4=C3C=CN4
# Outline: as §1
# [11] = compound: C1COCCN1CCN2C3=CC=CC=C3N=C2NC(=O)C4=CC(=CC=C4)[N+](=O)[O-] [IRAK-1-4 Inhibitor I]
# Outline: as §1
# [12] = compound: C=CC(=O)N1CCC[C@@H](n2nc(-c3ccc(Oc4ccccc4)cc3)c3c(N)ncnc32)C1 [ibrutinib]
# Outline: as §1
# [13] = compound: CC(=O)c1cnc2ccc(-c3cc(Cl)c(O)c(Cl)c3)nc2c1N[C@H]1CC[C@H](CN(C)C)CC1
# Outline: as §1
# [14] = compound: CC(C)(C)Cn1c(N)nc2ccc(-c3[nH]c(C(C)(C)C)nc3-c3ccc(F)cc3)nc21 [ralimetinib]
# Outline: as §1
# [15] = compound: CC(C)(O)CC(=O)NCCn1ccc2ncnc(Nc3ccc(Oc4cccc(C(F)(F)F)c4)c(Cl)c3)c21
# Outline: as §1
# [16] = compound: CC(C)C1=C2N=C(C=C(N2N=C1)NCC3=CC=CC=C3)NCCCCCCN
# Outline: as §1
# [17] = compound: CC(C)C[C@@H](C=O)NC(=O)[C@H](CC(C)C)NC(=O)[C@H](CC(C)C)NC(=O)OCc1ccccc1
# Outline: as §1
# [18] = compound: CC(C)N(C[C@H]1O[C@@H](n2cnc3c(N)ncnc32)[C@H](O)[C@@H]1O)[C@H]1C[C@@H](CCc2nc3cc(C(C)(C)C)ccc3[nH]2)C1 [pinometostat]
# Outline: as §1
# [19] = compound: CC1=C(C(CC(=O)N1)C2=CC=C(C=C2)C(F)(F)F)C(=O)NC3=C(C=C4C(=C3)C=NN4)F
# Outline: as §1
# [20] = compound: CC1=C(C2=C(C=C1)C(=O)C3=CC=CC=C3N2CCCN)C
# Outline: as §1
# UniProt O15182, sequence (O15182 whole entry, looked up): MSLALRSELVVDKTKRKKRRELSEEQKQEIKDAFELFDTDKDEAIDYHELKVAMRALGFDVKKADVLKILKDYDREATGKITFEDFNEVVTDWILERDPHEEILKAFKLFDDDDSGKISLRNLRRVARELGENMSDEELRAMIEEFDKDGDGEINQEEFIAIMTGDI
# UniProt P00915, sequence (P00915 whole entry, looked up): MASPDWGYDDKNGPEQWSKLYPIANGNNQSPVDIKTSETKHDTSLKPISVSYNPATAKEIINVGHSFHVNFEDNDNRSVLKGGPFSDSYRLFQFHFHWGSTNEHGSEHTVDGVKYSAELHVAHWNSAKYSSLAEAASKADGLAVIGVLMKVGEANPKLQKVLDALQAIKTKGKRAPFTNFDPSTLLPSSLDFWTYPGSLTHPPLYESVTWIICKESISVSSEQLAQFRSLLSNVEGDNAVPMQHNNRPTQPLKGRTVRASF
# UniProt P48729, sequence (P48729 whole entry, looked up): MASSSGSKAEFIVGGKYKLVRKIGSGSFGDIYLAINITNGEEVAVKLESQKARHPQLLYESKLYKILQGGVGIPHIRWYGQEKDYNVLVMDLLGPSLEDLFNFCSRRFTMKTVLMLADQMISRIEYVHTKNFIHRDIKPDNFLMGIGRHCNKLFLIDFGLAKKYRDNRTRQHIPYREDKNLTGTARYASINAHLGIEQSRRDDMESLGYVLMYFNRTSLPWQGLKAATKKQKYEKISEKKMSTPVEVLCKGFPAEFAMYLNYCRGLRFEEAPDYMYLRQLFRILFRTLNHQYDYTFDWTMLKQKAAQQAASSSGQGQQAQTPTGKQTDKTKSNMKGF
# UniProt Q8IUI8, sequence (Q8IUI8 whole entry, looked up): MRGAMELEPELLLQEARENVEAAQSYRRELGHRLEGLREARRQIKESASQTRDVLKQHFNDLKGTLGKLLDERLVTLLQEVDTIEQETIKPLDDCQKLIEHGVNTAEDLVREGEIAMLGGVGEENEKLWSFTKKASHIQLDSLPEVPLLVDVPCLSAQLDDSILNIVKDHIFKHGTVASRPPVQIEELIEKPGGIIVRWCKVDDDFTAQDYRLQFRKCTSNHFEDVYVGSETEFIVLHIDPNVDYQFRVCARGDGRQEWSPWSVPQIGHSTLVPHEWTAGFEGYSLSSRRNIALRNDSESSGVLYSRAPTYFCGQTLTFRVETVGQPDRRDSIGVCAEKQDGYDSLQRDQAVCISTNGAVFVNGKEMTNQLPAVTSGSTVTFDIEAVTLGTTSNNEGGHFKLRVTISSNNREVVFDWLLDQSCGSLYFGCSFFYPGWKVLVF
# UniProt Q9Y5S2, sequence (Q9Y5S2 whole entry, looked up): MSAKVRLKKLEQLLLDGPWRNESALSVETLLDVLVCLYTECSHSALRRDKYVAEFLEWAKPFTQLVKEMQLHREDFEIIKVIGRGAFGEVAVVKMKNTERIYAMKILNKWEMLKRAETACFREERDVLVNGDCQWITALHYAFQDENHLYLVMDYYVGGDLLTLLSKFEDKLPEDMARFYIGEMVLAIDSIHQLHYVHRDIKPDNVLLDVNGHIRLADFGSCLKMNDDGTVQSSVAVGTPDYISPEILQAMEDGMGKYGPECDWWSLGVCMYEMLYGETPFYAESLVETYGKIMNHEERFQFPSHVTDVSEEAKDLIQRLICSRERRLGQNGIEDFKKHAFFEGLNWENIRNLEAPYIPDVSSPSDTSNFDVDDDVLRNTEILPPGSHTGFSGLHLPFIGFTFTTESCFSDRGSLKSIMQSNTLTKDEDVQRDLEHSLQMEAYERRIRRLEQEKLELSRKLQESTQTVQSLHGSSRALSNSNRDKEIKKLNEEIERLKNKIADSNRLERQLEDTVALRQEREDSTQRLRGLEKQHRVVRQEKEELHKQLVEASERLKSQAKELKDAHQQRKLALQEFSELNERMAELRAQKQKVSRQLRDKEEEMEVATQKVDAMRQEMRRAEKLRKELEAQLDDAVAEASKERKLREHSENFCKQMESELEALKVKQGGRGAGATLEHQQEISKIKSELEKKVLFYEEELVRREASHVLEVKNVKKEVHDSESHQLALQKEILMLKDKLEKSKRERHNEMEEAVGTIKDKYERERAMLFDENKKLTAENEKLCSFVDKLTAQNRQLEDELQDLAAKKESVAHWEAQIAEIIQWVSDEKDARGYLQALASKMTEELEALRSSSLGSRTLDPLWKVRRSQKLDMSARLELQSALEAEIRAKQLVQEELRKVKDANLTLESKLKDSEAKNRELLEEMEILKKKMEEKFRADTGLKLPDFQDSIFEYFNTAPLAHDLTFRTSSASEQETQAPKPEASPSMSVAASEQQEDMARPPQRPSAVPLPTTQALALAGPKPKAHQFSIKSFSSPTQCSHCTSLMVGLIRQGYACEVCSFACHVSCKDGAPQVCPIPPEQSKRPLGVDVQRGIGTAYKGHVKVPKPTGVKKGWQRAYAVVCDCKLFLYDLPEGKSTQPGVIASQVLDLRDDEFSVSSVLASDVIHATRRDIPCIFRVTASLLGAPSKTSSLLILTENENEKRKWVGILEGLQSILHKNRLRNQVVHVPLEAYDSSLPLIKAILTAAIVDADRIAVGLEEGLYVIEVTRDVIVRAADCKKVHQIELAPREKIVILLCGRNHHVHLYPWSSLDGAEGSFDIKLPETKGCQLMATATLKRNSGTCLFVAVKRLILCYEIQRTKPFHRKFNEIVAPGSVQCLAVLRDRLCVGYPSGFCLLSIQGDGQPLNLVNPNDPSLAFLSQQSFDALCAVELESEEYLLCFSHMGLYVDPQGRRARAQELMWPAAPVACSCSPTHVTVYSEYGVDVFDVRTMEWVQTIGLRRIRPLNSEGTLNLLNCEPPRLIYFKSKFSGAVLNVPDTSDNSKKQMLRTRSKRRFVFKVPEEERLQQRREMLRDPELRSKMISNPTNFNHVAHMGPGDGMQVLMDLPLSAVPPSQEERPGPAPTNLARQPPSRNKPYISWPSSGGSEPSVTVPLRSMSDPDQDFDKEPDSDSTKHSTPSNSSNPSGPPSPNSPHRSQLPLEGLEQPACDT
# UniProt P42575, sequence (P42575 whole entry, looked up): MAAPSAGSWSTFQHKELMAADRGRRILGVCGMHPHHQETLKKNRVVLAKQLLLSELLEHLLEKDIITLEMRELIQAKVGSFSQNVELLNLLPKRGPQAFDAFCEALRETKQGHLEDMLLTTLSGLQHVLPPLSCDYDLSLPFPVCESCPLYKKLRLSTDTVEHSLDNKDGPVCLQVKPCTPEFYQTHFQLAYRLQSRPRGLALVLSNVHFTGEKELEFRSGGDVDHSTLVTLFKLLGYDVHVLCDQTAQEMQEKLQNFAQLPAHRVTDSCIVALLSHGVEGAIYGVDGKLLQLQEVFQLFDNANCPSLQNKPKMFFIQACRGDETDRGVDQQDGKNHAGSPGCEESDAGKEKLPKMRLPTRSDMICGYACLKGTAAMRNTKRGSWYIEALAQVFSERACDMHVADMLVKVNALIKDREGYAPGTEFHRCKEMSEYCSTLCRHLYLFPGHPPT
# UniProt Q9NZN8, sequence (Q9NZN8 whole entry, looked up): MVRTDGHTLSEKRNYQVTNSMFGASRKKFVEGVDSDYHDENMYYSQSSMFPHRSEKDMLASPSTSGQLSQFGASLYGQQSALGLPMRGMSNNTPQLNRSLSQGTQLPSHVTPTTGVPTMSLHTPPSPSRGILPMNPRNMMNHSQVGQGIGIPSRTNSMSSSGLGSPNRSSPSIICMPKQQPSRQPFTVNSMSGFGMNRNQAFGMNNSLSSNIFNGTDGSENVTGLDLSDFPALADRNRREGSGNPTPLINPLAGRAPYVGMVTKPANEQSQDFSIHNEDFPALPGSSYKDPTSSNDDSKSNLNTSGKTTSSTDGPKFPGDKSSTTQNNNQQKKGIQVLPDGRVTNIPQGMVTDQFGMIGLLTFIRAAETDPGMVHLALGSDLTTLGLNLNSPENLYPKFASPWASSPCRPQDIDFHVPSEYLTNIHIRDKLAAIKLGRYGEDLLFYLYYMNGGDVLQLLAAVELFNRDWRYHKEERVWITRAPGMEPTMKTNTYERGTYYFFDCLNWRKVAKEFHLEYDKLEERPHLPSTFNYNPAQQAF
# UniProt O75794, sequence (O75794 whole entry, looked up): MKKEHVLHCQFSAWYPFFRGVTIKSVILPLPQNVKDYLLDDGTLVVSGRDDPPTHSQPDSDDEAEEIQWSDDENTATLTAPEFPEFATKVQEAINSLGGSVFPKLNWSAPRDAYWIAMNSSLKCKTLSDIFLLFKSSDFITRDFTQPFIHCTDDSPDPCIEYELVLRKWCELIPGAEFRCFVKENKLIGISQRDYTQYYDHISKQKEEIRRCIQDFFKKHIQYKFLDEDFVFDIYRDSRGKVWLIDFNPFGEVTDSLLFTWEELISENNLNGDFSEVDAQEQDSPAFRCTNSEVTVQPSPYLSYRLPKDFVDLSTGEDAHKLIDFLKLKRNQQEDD
# UniProt Q00536, sequence (Q00536 whole entry, looked up): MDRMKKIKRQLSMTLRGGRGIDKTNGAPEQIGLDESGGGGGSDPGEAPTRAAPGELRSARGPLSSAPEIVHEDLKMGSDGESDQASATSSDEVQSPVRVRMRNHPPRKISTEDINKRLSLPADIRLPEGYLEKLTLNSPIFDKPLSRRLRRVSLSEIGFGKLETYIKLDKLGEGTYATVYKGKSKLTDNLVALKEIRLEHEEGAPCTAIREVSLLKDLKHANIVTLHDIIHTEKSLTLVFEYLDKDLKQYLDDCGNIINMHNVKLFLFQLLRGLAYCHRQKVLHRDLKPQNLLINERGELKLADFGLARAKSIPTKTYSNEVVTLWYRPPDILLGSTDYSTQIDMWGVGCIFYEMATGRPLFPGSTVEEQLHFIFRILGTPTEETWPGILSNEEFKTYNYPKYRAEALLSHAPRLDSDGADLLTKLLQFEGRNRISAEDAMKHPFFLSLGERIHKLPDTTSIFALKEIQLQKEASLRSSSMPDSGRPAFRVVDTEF
# UniProt Q8WUX2, sequence (Q8WUX2 whole entry, looked up): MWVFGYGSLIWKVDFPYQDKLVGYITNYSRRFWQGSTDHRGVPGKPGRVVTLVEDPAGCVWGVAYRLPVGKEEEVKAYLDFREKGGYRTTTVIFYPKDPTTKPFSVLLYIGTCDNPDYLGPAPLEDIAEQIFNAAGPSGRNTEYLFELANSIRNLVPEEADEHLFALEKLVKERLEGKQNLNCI
Target,log2 fold change [1],log2 fold change [2],log2 fold change [3],log2 fold change [4],log2 fold change [5],log2 fold change [6],log2 fold change [7],log2 fold change [8],log2 fold change [9],log2 fold change [10],log2 fold change [11],log2 fold change [12],log2 fold change [13],log2 fold change [14],log2 fold change [15],log2 fold change [16],log2 fold change [17],log2 fold change [18],log2 fold change [19],log2 fold change [20]
CCDC9 (UniProt Q9Y3X0),0.017,-0.116,-0.036,0.047,-0.045,0.034,0.027,-0.02,0.062,0.034,-0.05,0.078,0.173,0.031,0.053,0.105,0.087,-0.024,0.021,0.296 (active)
COX20 isoform 2 (UniProt Q5RI15),0.037,0.013,0.072,0.008,0.057,0.016,-0.092,-0.061,0,0.03,-0.019,0.043,-0.022,-0.055,0.016,0.006,0,-0.018,-0.018,0.019
CPD (UniProt O75976),-0.025,-0.08,0.009,0.028,0.055,0.011,-0.007,-0.041,-0.045,0.008,-0.011,-0.018,-0.015,-0.03,-0.058,-0.126,0.077,0.002,0.04,-0.019
CAMSAP1 isoform 3 (UniProt Q5T5Y3),-0.084,0.023,-0.014,-0.013,0.058,0.007,0.035,-0.078,-0.016,0.006,-0.076,-0.069,-0.29,-0.031,-0.062,-0.078,0.031,0.121,-0.056,0.108
CDC42BPB (UniProt Q9Y5S2),-0.005,0.221,-0.071,0.069,-0.047,0.027,-0.024,0.04,0.017,-0.221,-0.022,-0.167,-0.637 (active),0.124,0.023,-0.063,-0.009,0.267,-0.038,0.023
CSNK1A1 (UniProt P48729),0.073,0.002,-0.028,-0.002,-0.008,0.018,-0.029,-0.088,0.001,-0.064,-0.016,0.015,-0.053,0.026,-0.041,-0.25 (active),0.145,0.112,0.038,0.028
CRYM-AS1 (UniProt A6NIL9),0.13,-0.214,0.027,0.23,0.089,-0.725,0.024,0.073,-0.27,0.108,0.13,0.172,-0.017,-0.063,-0.108,-0.088,0.168,0.054,0.038,-0.099
CDC123 (UniProt O75794),-0.039,0.038,0.011,0.036,-0.021,0.032,0.048,-0.001,-0.001,0.023,-0.023,-0.009,-0.026,-0.015,-0.088,-0.05,0.037,-0.009,0,0.001
CETN3 (UniProt O15182),-0.098,0.009,-0.065,-0.022,0.027,0.077,-0.12,-0.055,0.041,-0.125,0.031,-0.022,-0.006,-0.075,0.035,-0.038,0.039,0.016,-0.002,-0.18
CASP2 (UniProt P42575),0.069,-0.007,0.056,-0.011,0.054,-0.025,-0.011,0.028,0.004,-0.053,0.017,0.027,0,-0.074,-0.073,-0.082,0.072,-0.013,-0.016,0.091
CDK16 isoform 2 (UniProt Q00536),-0.072,-0.025,-0.023,-0.07,0.043,-0.016,-0.024,0.121,0.139,-0.029,-0.029,-0.018,0.843 (active),0.05,-0.031,0.069,0.059,0.016,-0.03,0.025
CRLF3 (UniProt Q8IUI8),0.09,-0.034,0.036,-0.015,0.076,0.019,-0.018,-0.028,0.027,-0.04,0,-0.047,-0.079,0.008,-0.122,-0.166,0.013,-0.001,0.015,-0.035
CNOT2 (UniProt Q9NZN8),0.043,0.059,0.009,-0.024,0.016,0.045,-0.031,-0.042,-0.019,-0.034,0.112,0.013,-0.045,-0.027,-0.038,-0.112,0.013,0.05,-0.005,0.059
CHAC2 (UniProt Q8WUX2),0.025,-0.011,0.001,-0.012,-0.003,-0.033,-0.018,0.001,-0.025,0.093,0.038,-0.058,-0.009,-0.021,0.085,0.03,0,0.01,-0.061,-0.036
CA1 (UniProt P00915),-0.025,0.022,0.03,0.006,-0.079,0.009,0.064,0.004,0.018,0.054,0.068,-0.02,0.003,0.017,-0.031,0.119,-0.011,-0.006,-0.019,-0.043
